Most compounds without a hit are left out; they make up all but 19% or so of the library.
Shiga toxin inh: inhibitors of Shiga toxin in Vero cells; Vero cells, Shiga toxin protein synthesis inhibition reporter; inhibition, % at 38.7 µM; hit rate 9.2% among 290,000; AID 2315; in the data active means inhibition mostly above about 28%, no sharp cut-off; inactive means mostly below about 43%; further: 0% is about no effect
Pf growth 48h: P. falciparum growth inhibition at 48 hours (one generation). P. falciparum luciferase growth in erythrocytes, 48 h. Potency, µM (highest dose often 28.7 µM), for inactives: top-dose activity change, negative = inhibition, usual class: inhibitors. hit rate 5.9% among 310,000; further: potency means the concentration at half of the fitted maximal effect; on the % scale 0 is the no-effect control and ±100 the full control effect
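In quantitative HTS format, infected erythrocytes bearing luciferase-reporter parasites were treated for a single generation at 37 C. Luminescence after adding detection reagent served as the growth measure.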
Cycloheximide cs: counter-screen for Shiga toxin inhibitors: cycloheximide protein synthesis inhibition; cell reporter, cycloheximide protein synthesis inhibition counterscreen; max response, %; hit rate 12% among 300,000; in the data active means max response mostly above about 13%, no sharp cut-off; inactive means mostly below about 14%; further: read at 38.3 µM for the half of the compounds with a filed dose; 0% is about no effect
SARS PLP yeast: SARS-CoV PLP inhibition in yeast | S. cerevisiae expressing SARS-CoV PLpro, growth rescue | Potency, µM (top dose mostly 32.9 µM), for inactives: top-dose activity, positive = growth rescue, hits mostly activators | hit rate 0.19% among 330,000; calls by dose curve; further: potency means the concentration at half of the fitted maximal effect; 0% is about no effect; nearly all actives have a fitted effect of over 55% in size
Pf growth 96h: inhibits malaria parasite growth, 96 h; P. falciparum luciferase reporter growth, 96 h; Potency, µM (highest dose often 28.7 µM), inactives show at the highest dose activity change, negative = inhibition, hits mostly inhibitors; hit rate 6.9% among 320,000; AID 504834; further: potency means the concentration at half of the fitted maximal effect; on the % scale 0 is the no-effect control and ±100 the full control effect
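Parasite growth measured via integrated firefly luciferase reporter in P. falciparum. Infected erythrocytes at 2% hematocrit, 0.05% parasitemia final were treated 96 hours at 37 C under 5% CO2, and luminescence was read.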
AMA1-RON2 inh: disrupts binding of P. falciparum AMA1 to RON2; AID 720542; AlphaScreen AMA1-biotinylated RON2 peptide binding; hit rate 0.2% among 360,000; Potency, µM (titrated, usually from 58.2 µM), for inactives: at the highest dose activity change, negative = inhibition, usual class: inhibitors;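 further: potency means the concentration at half of the fitted maximal effect; 0% = vehicle wells and -100% = peptide control; nearly all actives have a fitted effect of over 45% in size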
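AMA1 (3D7) with his tag at 25 nM final met compounds first, then biotinylated RON2 peptide at 25 nM; detection used donor plus acceptor beads, 10 µg/mL apiece, read by AlphaScreen after 30 min at room temperature.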
Starred values were filed as active, the others as inactive; i = inactive; ? = inconclusive; nt = no result given; + = active, no number; [ ] = another dose, or the depositor's remark. Unless noted, the call rests on the fitted dose curve; in most records, active means well fitted curve in the direction sought with a large enough effect; inconclusive means small, poorly fitted or top-dose-only effect, or another doubt; inactive means no such curve, though single readings can be large; an effect the other way counts as inactive or inconclusive.

SMILES	Shiga toxin inh	Pf growth 48h	Cycloheximide cs	SARS PLP yeast	Pf growth 96h	AMA1-RON2 inh
FC(F)Oc1ccc(NC(=S)Nn2cnnc2)cc1	-5	-17%	0	4%	0%	14%
C=CCN1C[C@H](C)N([C@H](c2ccc(C(=O)N(CC)CC)cc2)c2cccc(OC)c2)C[C@H]1C	nt	4.8µM*	nt	nt	-25%	nt
Cc1ccc(C(=O)Cn2ncsc2=N)cc1	127*	115%	52*	2%	69%	-3%
Cc1nc(SCc2ccccc2)c(C(F)(F)F)c(=O)[nH]1	6	8%	0	-7%	5.2µM*	3%
C=CCn1c(Sc2ncc([N+](=O)[O-])s2)n[nH]c1=O	32	?	21*	-4%	10µM*	3%
Cc1nc2ccccn2c(=O)c1NC(=O)c1ccc2c(c1)OCO2	nt	nt	nt	nt	nt	15%
O=C(NCCC(=O)N1CCCCC1)c1ccc(Br)cc1	88*	76%	56*	nt	75%	-4%
CCCCN=C1NC(=O)C(CC(=O)NCCc2ccc(OC)cc2)S1 (centres undefined)	-4	?	3	-2%	?	-5%
COc1ccc(C(=O)/C=C/Nc2cc(C)on2)c(OC)c1	65	50%	25*	-13%	57%	-3%
O=C(O)/C=C/C(=O)Nc1ccc(OCc2ccccc2)cc1	54	38%	19*	-7%	42%	-14%
O=C1C(Nc2cccc(O)c2)=C(N2CCCCC2)C(=O)c2ccccc21	51*	?	35*	-2%	0.41µM*	?
CCOc1ccc(C(=O)Nc2ccccc2N2CCN(C(=O)c3ccccc3)CC2)cc1[N+](=O)[O-]	-12	1.3µM*	-2	0%	1.7µM*	3%
c1ccc(-c2n[nH]c3c2oc2ccccc23)cc1	72*	nt	53*	nt	nt	nt
CCn1c(SCc2ccc(C(=O)Nc3nccs3)cc2)nnc1-c1ccc(N)cc1	46	10µM*	20*	0%	nt	14%
Cc1cc(OCc2nn[nH]n2)c2c(C)c(Cc3ccccc3)c(=O)oc2c1	-5	0%	-4	1%	26%	-2%
COc1cccc(-c2nn3c(-c4ccccn4)nnc3s2)c1	42	nt	15*	2%	59%	-6%
COc1ccc(C(=O)CC(=O)C(=O)Nc2cccc(F)c2)cc1	50*	nt	19*	-2%	?	61%
CCc1nnc(NC(=O)C2Cc3ccccc3CN2S(=O)(=O)c2cccs2)s1 (centres undefined)	49*	?	43*	3%	6%[5.75 µM]	16%
O=C(O)C1(c2ccccc2)CCN(S(=O)(=O)c2ccc(Cl)cc2)CC1	nt	-10%	-4	4%	?	5%
CN1OC(COC(=O)c2ccccc2)CC1c1ccccc1 (centres undefined)	94*	144%	41*	18%	403%	0%
CN(CC(=O)N1CCCC1)S(=O)(=O)c1ccc2ccccc2c1	-5	0%	-2	0%	11%	-8%
CCC(C(=O)OCC(=O)NC(=O)c1ccccc1OC)c1ccccc1 (centres undefined)	nt	12%	nt	-6%	2%	-6%
COc1cc(C(=O)NCC(=O)OCCN2C(=O)c3ccccc3C2=O)cc(OC)c1OC	-21	13%	-8	-2%	44%	7%
CCN(CC)c1ccc(C(=S)NCc2ccccc2)cc1	37	-12%	10	-2%	?	-8%
COC(=O)C1=C(c2ccc(F)cc2F)C[C@@H]2CC[C@H]1N2C(=O)NCc1ccc(C(F)(F)F)cc1	nt	12µM*	nt	-14%	?	3%
SMILES	Shiga toxin inh	Pf growth 48h	Cycloheximide cs	SARS PLP yeast	Pf growth 96h	AMA1-RON2 inh
Cc1cccc(S(=O)(=O)NCCNS(=O)(=O)c2cccc(C)c2)c1	17	4%	-5	-1%	-14%	-9%
Cc1onc(-c2c(Cl)cccc2Cl)c1C(=O)Nc1ccc2c(C(F)(F)F)cc(=O)oc2c1	52	?	-3	0%	2.3µM*	10%
CCOc1ccc(-c2noc(CCC(=O)O)n2)cc1	-16	nt	-4	8%	12µM*	2%
O=C(OCC(=O)N1CCC(Cc2ccccc2)CC1)c1ccc(O)cc1	nt	nt	nt	nt	nt	1%
O=C(CCc1nc2ccccc2c(=O)[nH]1)Nc1cc(C(F)(F)F)ccc1N1CCOCC1	nt	-2%	nt	-5%	-17%	-13%
NC(=O)c1ccc[n+](CC(=O)c2cccc([N+](=O)[O-])c2)c1	-8	43%	12	1%	-28%	3%
COC(=O)c1ccc(CNC(=O)c2ccc3c(c2)S(=O)(=O)N=C2CCCCCN23)cc1	nt	-25%	nt	5%	?	0%
O=C(COC(=O)c1cc([N+](=O)[O-])ccc1NCCO)Nc1cccnc1Cl	nt	nt	nt	-4%	nt	-1%
Cc1c(C)c2ccc(OCC(=O)NCCCN3CCCC3=O)cc2oc1=O	18	-8%	-6	-1%	-8%	-5%
Cc1cccc(COCC(Cc2ccccc2)N2CCN(C(=O)c3ccc(Cl)c(Cl)c3)CCC2=O)c1 (centres undefined)	-10	?	-4	-13%	?	-6%
CC(C)c1ccc(NC(=O)c2cc(Br)ccc2Br)cc1	60*	-13%	43*	1%	?	13%
O=C(CNc1ccccc1)Nc1cccc2ccccc12	-9	-1%	-2	-1%	?	-25%
CCOC(=O)c1cnc2c(-c3ccccc3)cnn2c1N	90*	101%	30*	-3%	14%	41%
Cc1onc(-c2c(F)cccc2Cl)c1-c1nnc(-c2ccc(C(F)(F)F)cc2)o1	-3	8.3µM*	-1	-1%	8.3µM*	6%
CC(C)C(c1nnnn1CCc1ccccc1)N1CCC(C(N)=O)CC1 (centres undefined)	-6	12%	-3	1%	28%	-5%
C=Cn1ccnc1P(=S)(c1nccn1C=C)c1nccn1C=C	-11	?	-2	-1%	?	-4%
CC(C)C(=O)Nc1ccc(NC(=O)c2ccccn2)cn1	42*	39%	27*	1%	10%	113%
O=C(CCCn1c(SCC(=O)NCC2CCCO2)nc2ccccc2c1=O)NCc1ccccc1 (centres undefined)	1	nt	-3	12%	9.3µM*	?
COc1cccc(NC(=O)c2ccc3c(c2)OCCO3)c1	23	167%	15	-33%	?	3%
C=CCSc1nnc(Cc2c(C)[nH]c3ccccc23)o1	3	4%	1	12%	8.3µM*	0%
